Experimental findings from PubChem BioAssay (NCI) are described below.

Test in all cases: NCI-60 one-dose screen, 48 h (100 = growth as untreated, 0 = no growth, -100 = all killed)
Holding throughout (settings): 10 µM unless noted

The subject of assay [1] is T-47D breast.
The test system of assay [2] is BT-549 breast.
For assay [3], the system named is MDA-MB-435 melanoma.
The test system of assay [4] is SW-620 colon.
Assay [5] deals with MCF7 breast.
In assay [6] the test system is HCT-116 colon.
Assay [7] has as its system HCC-2998 colon.
For assay [8], the system named is KM12 colon.

The panel holds about 83,000 compounds, 20% with a hit somewhere; the sample as a whole holds those more often.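 For each line, cells grew in 96-well plates with the test compound present at a single concentration for 48 hours.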 Values without a mark were called inactive. Active and inactive are the calls of the source. Rule for the calls: active = growth percent below 10; inactive = the rest.

Turning to `O=C1CCCCCCCCC(O)C(O)CCCC(c2cccs2)O1` (configuration not stated), the growth in assay [1] is 71.8%; in assay [2], 122%; in assay [3], 99.3%; in assay [4] it was 103%; in assay [5] it was 95.9%; in assay [6], 89.8%. The figures for the growth in assay [7] and in assay [8] were 118% and 100%, respectively.
On to `CC(=O)NCCCS(=O)(=O)O`, for which the growth in assay [1] was 102%; in assay [2] it was 110%; in assay [3], 99.9%; in assay [4], 90.9%; in assay [5], 101%; in assay [6] it was 98.5%. Further, the growth in assay [7] and in assay [8] was 102% throughout.
In the case of `CC(=O)N1N=C(c2cccc(Nc3ccncc3)c2)CC1c1ccc2c(c1)OCO2` (configuration not stated), the growth was 74.1% in assay [1]; -44.5% (active) in assay [2]; 35.1% in assay [3]; 86.2% in assay [4]; 71.4% in assay [5]; -52.3% (active) in assay [6]. The growth was 94.2% in assay [7] and 88.2% in assay [8].
With `O=C(Nc1ccc2ncnc(Nc3ccc(Oc4cccc(F)c4)c(Cl)c3)c2c1)c1ccc(CNCCO)cc1`, the growth was 42.6% in assay [1]; 85.5% in assay [2]; -86.3% (active) in assay [3]; -74% (active) in assay [4]; -67.2% (active) in assay [5]; -46.5% (active) in assay [6]. The growth in assay [7] was -8.44% (active); in assay [8] it was 12.9%.
As to `CCSc1ccc2c(c1)N(CCCN1CCN(C)CC1)c1ccccc1S2`, the growth in assay [1] was 47%; in assay [2], 73.2%; in assay [3], -15.1% (active); in assay [4], 45.5%; in assay [5], 20.5%; in assay [6], 21.9%. In addition, the values for the growth in assay [7] and in assay [8] were 13.4% and 4.74% (active), respectively.
In the case of `COc1cc(-c2nc3occn3c2-c2ccnc(NCCNS(=O)(=O)c3ccc(Cl)cc3)n2)ccc1F`, the growth in assay [1] is 51.6%; in assay [2], 95.5%; in assay [3], 62.2%; in assay [4], 109%; in assay [5] it was 65.5%; in assay [6], 63.6%. Also, the growth in assay [7] was 103%; in assay [8] it was 86.9%.
As for `COC(=O)C(c1ccccc1)C(CC(=O)c1ccccc1)c1ccccc1` (configuration not stated), the growth is 76.2% in assay [1]; 108% in assay [2]; 88.8% in assay [3]; 104% in assay [4]; 99.5% in assay [5]; 88.8% in assay [6]. Moreover, the growth was 96.1% in assay [7] and 91.5% in assay [8].
Regarding `Cc1ccc(C(=O)Nc2ccccc2C(=O)N/N=C(\c2ccccc2)c2ccccn2)cc1`, the growth in assay [1] was 13.4%; in assay [2], 13.5%; in assay [3], 28%; in assay [4] it was 37.3%; in assay [5], 11.9%; in assay [6], 17.9%. Moreover, the growth in assay [7] is 29.7%; in assay [8], 26%.
On to `CN(Cc1ccccc1)c1nc(Cl)c(C2CC(c3ccc(Cl)cc3)=Cc3[nH][nH]c(=O)c32)s1` (configuration not stated), for which the growth in assay [1] was 89.7%; in assay [2] it was 67.7%; in assay [3] it was 85%; in assay [4] it was 99.8%; in assay [5], 47.6%; in assay [6], 94.2%. The growth in assay [7] is 104%; in assay [8] it was 103%.
For the compound `Cc1[nH]n(-c2cccc(Cl)c2)c(=O)c1/C=C1\C=Nc2ccc(Br)cc21`, the growth in assay [1] is -47.4% (active); in assay [2] it was 41.5%; in assay [3] it was 43.9%; in assay [4] it was 17.2%; in assay [5], 33.9%; in assay [6] it was -76% (active). For the same compound, the growth is 63.5% in assay [7] and 47.2% in assay [8].
As for `O=C(NCCN1CCOCC1)OCc1nc2nc(Cl)nc(N3CCOCC3)c2[nH]1`, the growth is 63.2% in assay [1]; 13.1% in assay [2]; -28.9% (active) in assay [3]; 23.9% in assay [4]; 20.2% in assay [5]; 8.45% (active) in assay [6]. In addition, the growth was 77.8% in assay [7] and 3.29% (active) in assay [8].
For `COc1ccc(-c2c(-c3ccccc3)noc2N)cc1OC`, the growth in assay [1] was 99.6%; in assay [2], 105%; in assay [3] it was 91%; in assay [4], 118%; in assay [5] it was 91.2%; in assay [6], 100%. Besides, the growth was 110% in assay [7] and 94.7% in assay [8].
Take `CC(N)C(=O)NNc1n[nH]c(=S)n1N` (configuration not stated): the growth in assay [1] was 98.6%; in assay [2] it was 87.1%; in assay [3] it was 96.1%; in assay [4] it was 93.1%; in assay [5], 93.7%; in assay [6], 103%. Besides, the growth in assay [7] and in assay [8] was 102% in each case.
Turning to `Cc1cc2nc(-c3ccccc3)c(-c3ccccc3)nc2cc1C`, the growth in assay [1] was 86.5%; in assay [2] it was 97.5%; in assay [3] it was 93%; in assay [4], 99%; in assay [5] it was 88.9%; in assay [6], 91.4%. The growth in assay [7] and in assay [8] was 104% each time.
Take `Nc1nnc(C(=O)c2cnc3n(c2=O)CCCCC3)s1`: the growth in assay [1] is 98.5%; in assay [2] it was 108%; in assay [3] it was 106%; in assay [4] it was 100%; in assay [5], 98.8%; in assay [6], 103%. Further, the growth in assay [7] is 106%; in assay [8], 105%.
On to `O=C1Nc2c(ccc(Cl)c2Cl)/C1=C/c1ccc(F)cc1`, for which the growth in assay [1] is 71.2%; in assay [2] it was 99.8%; in assay [3] it was 99.1%; in assay [4] it was 96.4%; in assay [5], 37.7%; in assay [6], 84.4%. Also, the growth in assay [7] is 58.1%; in assay [8], 85.2%.
Turning to `COc1ccc2nc(N=Nc3c(O)ccc4ccccc34)sc2c1`, the growth in assay [1] is 27.3%; in assay [2] it was 53.3%; in assay [3] it was 45.1%; in assay [4] it was 35.8%; in assay [5] it was 13.9%; in assay [6] it was 26.6%. Moreover, the values for the growth in assay [7] and in assay [8] were 45.9% and 32.3%, respectively.
As for `COc1ccc(-c2nc(SC(C)C)nc(NNC(N)=O)c2C#N)cc1`, the growth in assay [1] is 84.8%; in assay [2] it was 102%; in assay [3], 3.51% (active); in assay [4], 50.7%; in assay [5], 84.3%; in assay [6], 102%. Further, the results for the growth in assay [7] and in assay [8] were 88.9% and 58.6%, respectively.
Consider `NC(=O)c1ccc[n+](CC(=O)N2CCN(c3cc4c(cc3F)c(=O)c(C(=O)O)cn4C3CC3)CC2)c1`, for which the growth in assay [1] is 99.1%; in assay [2] it was 87.3%; in assay [3], 75.2%; in assay [4], 6.58% (active); in assay [5] it was 62.4%; in assay [6], 37.1%. In addition, the figures for the growth in assay [7] and in assay [8] were 115% and 90.1%, respectively.
On to `COc1ccc(Nc2nc(N)nc3c2CCc2occc2-3)cc1`, for which the growth in assay [1] was 83.4%; in assay [2] it was 78.3%; in assay [3] it was 105%; in assay [4], 106%; in assay [5], 78.7%; in assay [6], 90%. In addition, the values for the growth in assay [7] and in assay [8] were 108% and 95.9%, respectively.
Regarding `CC(C)Sc1nc(NN)c(C#N)c(-c2ccccc2)n1`, the growth in assay [1] was 90.4%; in assay [2] it was 79.3%; in assay [3], 103%; in assay [4] it was 94.9%; in assay [5] it was 90.9%; in assay [6] it was 87.9%. For the same compound, the growth in assay [7] is 100%; in assay [8] it was 101%.
As to `CNC(=O)Nc1ccc(-c2nc(N3CCOCC3)nc3c2cnn3C2CCOCC2)cc1`, the growth is -15.6% (active) in assay [1]; -15.4% (active) in assay [2]; -26.6% (active) in assay [3]; 12% in assay [4]; 1.06% (active) in assay [5]; 12.7% in assay [6]. The values for the growth in assay [7] and in assay [8] were 13.5% and 12.8%, respectively.
Take `COc1cc2nc(-c3ccc(C(F)(F)F)cc3)cc(OCCN3CCC(O)CC3)c2cc1OC`: the growth was 74.9% in assay [1]; 52.3% in assay [2]; 94.4% in assay [3]; 91.8% in assay [4]; 93.1% in assay [5]; 55.3% in assay [6]. Further, the values for the growth in assay [7] and in assay [8] were 77.9% and 86.8%, respectively.
In the case of `Clc1cc(Cl)cc(N2N=C(c3cccc(Nc4ccncc4)c3)CC2c2ccc3c(c2)OCO3)c1` (configuration not stated), the growth in assay [1] was 63.4%; in assay [2], 93.8%; in assay [3], -85.4% (active); in assay [4] it was -84.1% (active); in assay [5], -19.3% (active); in assay [6], 65.3%. For the same compound, the growth in assay [7] is -40.8% (active); in assay [8], -51.6% (active).
For `Cc1cccc(C)c1-c1cc(Cc2ccc(Cl)cc2)c(=O)[nH]n1`, the growth was 86.4% in assay [1]; 86.1% in assay [2]; 119% in assay [3]; 104% in assay [4]; 97.2% in assay [5]; 96.9% in assay [6]. The growth was 86.4% in assay [7] and 103% in assay [8].
For `O=C(Cc1ccc(/C=C/C(=O)c2ncc[nH]2)cc1)Nc1ccc(C(F)(F)F)cc1`, the growth in assay [1] is 29.2%; in assay [2] it was 44%; in assay [3], -1.95% (active); in assay [4], -16.1% (active); in assay [5], 10.3%; in assay [6], -58.7% (active). Further, the growth in assay [7] is 59.3%; in assay [8] it was -41.3% (active).
In the case of `CC(C)(C)OC(=O)N1CCN(c2ccc(N)cc2)C(=O)C1`, the growth was 106% in assay [1]; 116% in assay [2]; 106% in assay [3]; 109% in assay [4]; 91.9% in assay [5]; 99.9% in assay [6]. Besides, the figures for the growth in assay [7] and in assay [8] were 102% and 108%, respectively.
As for `O=C1Nc2ccccc2/C1=C\c1cccc(/C=C2/C(=O)Nc3ccccc32)n1`, the growth in assay [1] was -51.6% (active); in assay [2], -86.4% (active); in assay [3] it was -73.6% (active); in assay [4] it was -75.9% (active); in assay [5], -69.9% (active); in assay [6], -65.6% (active). The growth in assay [7] was -84.1% (active); in assay [8] it was -83.1% (active).
Regarding `COc1ccccc1/C=N/NC1=NC2C(N1)N(C)C(=O)N2C` (configuration not stated), the growth in assay [1] is 101%; in assay [2], 101%; in assay [3], 103%; in assay [4], 99.3%; in assay [5], 99.7%; in assay [6] it was 107%. Moreover, the growth in assay [7] is 101%; in assay [8] it was 105%.
